Source: PubChem (several laboratories)
HDAC3 inh – human HDAC3 inhibition. AID 2718. O15379. recombinant HDAC3, fluorogenic peptide/trypsin coupled, fluorescence. 320,000 tested, 0.15% active. inhibition, % at 8.3 µM; in the data active = inhibition above about 26%, passing the limit was not always enough
IDE cell activ – boosts human insulin-degrading enzyme activity in HEK cells | P14735 | FAbeta-B cleavage, fluorescence polarization; 0% vehicle, 100% cell-free pure enzyme wells | activation, % at 5.96 µM | 340,000 tested, 0.073% active;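 active = activation above the mean of all tested compounds plus 3 SD, set per screening campaign, cut at about 17% in these data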
IDE cell inh – inhibitors of human insulin-degrading enzyme in cells; P14735; HEK cells, FAbetaB cleavage, fluorescence polarization; inhibition, % at 5.59 µM; 320,000 tested, 0.41% active; AID 434962;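 active = percent inhibition above the average of all tested compounds plus 3 SD, set per screening campaign, cut at about 16% in these data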;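 note: IDE supplied by intact live HEK cells; FP after avidin binding of uncleaved biotin substrate so inhibition keeps polarization high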
LANA-H2B inh – blocks KSHV LANA binding to histone H2A/H2B; Q9QR71; cell-free LANA-H2A/H2B peptide, fluorescence polarization; inhibition, % (test concentration not listed); 320,000 tested, 0.6% active; AID 2629; in the data active = inhibition mostly above about 10%, no sharp cut-off; inactive = mostly below about 6.7%
A number is an active result. Most compounds without a hit are left out; they make up all but 1.1% or so of the library.

What do the screens show for `O=C(O)c1c(Cl)nc2ccccn12`?
HDAC3 inh: inactive; IDE cell activ: inactive; IDE cell inh: inactive; LANA-H2B inh: inactive

How did N#Cc1ccccc1NC(=O)CSc1nnc(-c2ccncc2)o1 do in these assays?
HDAC3 inh: inactive; IDE cell activ: inactive; IDE cell inh: inactive; LANA-H2B inh: 13

How did CCN1C/C(=C/c2sccc2C)c2nc3ccccc3c(C(=O)O)c2C1 do in these assays?
HDAC3 inh: inactive; IDE cell activ: inactive; IDE cell inh: inactive; LANA-H2B inh: inactive

Results for Cc1ccsc1C(=O)OC(C)C(=O)NC1CCCCC1C (stereo not drawn) ?
IDE cell activ: inactive

How did CCOc1ccc(Oc2c(/C=N/NC(=O)COc3ccccc3OC)c(C)nn2-c2ccccc2)cc1 do in these assays?
HDAC3 inh: 27; IDE cell activ: inactive; IDE cell inh: inactive; LANA-H2B inh: inactive

What do the screens show for `CC[C@@]1(c2ccccc2)C(=O)N(C(=O)OC)N1C(=O)OC`?
HDAC3 inh: inactive; IDE cell activ: inactive; IDE cell inh: inactive; LANA-H2B inh: inactive

What do the screens show for `O=C(O)c1ccccc1Nc1ccc([N+](=O)[O-])c2nonc12`?
HDAC3 inh: inactive; IDE cell activ: 22; IDE cell inh: inactive; LANA-H2B inh: inactive

How did COc1ccc(-c2nnc(SCC(=O)NC3CCCc4ccccc43)n2N)cc1 (stereo not drawn) do in these assays?
HDAC3 inh: inactive; IDE cell activ: inactive; IDE cell inh: inactive; LANA-H2B inh: inactive

How did COc1ccc(NC(=O)CC(=O)Nc2ccc(OC)cc2OC)c(OC)c1 do in these assays?
HDAC3 inh: inactive; IDE cell activ: inactive; IDE cell inh: inactive; LANA-H2B inh: inactive

Results for CSc1ccc(/C=C(/NC(=O)c2ccccc2)C(=O)NCCN2CCOCC2)cc1 ?
HDAC3 inh: inactive; IDE cell activ: inactive; IDE cell inh: inactive; LANA-H2B inh: inactive

What do the screens show for `Cc1nc(C(=O)Nc2ccc(F)cc2)nn1-c1ccc([N+](=O)[O-])cc1`?
HDAC3 inh: inactive; IDE cell activ: inactive; IDE cell inh: inactive; LANA-H2B inh: 12

How did CN1CCC(=O)N(CCSc2ccccc2)CC1 do in these assays?
HDAC3 inh: inactive; IDE cell activ: inactive; IDE cell inh: inactive; LANA-H2B inh: inactive

Results for O=C1CC(=O)Nc2cc(S(=O)(=O)N3CCOc4ccc(Cl)cc43)ccc2N1 ?
HDAC3 inh: inactive; IDE cell activ: inactive; IDE cell inh: inactive; LANA-H2B inh: 31

Results for O=C(CCn1c(=S)oc2ccccc21)Nc1cccc(F)c1 ?
HDAC3 inh: inactive; IDE cell activ: inactive; IDE cell inh: inactive; LANA-H2B inh: 129

What do the screens show for `Cc1ccc2c(c1)N(S(=O)(=O)c1ccc3c(c1)NC(=O)CC(=O)N3)CCO2`?
IDE cell activ: inactive; IDE cell inh: inactive

What do the screens show for `CCCN(C(=O)c1cn(C)c(=O)c2ccccc12)c1ccccc1C`?
HDAC3 inh: inactive; IDE cell activ: inactive; IDE cell inh: inactive; LANA-H2B inh: inactive

Results for Cc1cc(=O)oc2cc(OCC(=O)N3CCN(C(=O)C4COc5ccccc5O4)CC3)c(Cl)cc12 (stereo not drawn) ?
HDAC3 inh: inactive; IDE cell activ: inactive; IDE cell inh: inactive; LANA-H2B inh: inactive

Results for N#C/C(=C\c1cccc(O)c1)C(=O)Nc1ccc2c(c1)OCCO2 ?
HDAC3 inh: inactive; IDE cell activ: inactive; IDE cell inh: inactive; LANA-H2B inh: inactive

Results for CCN(CC)c1ccc2c(c1)CCCN2 ?
HDAC3 inh: inactive; IDE cell inh: inactive; LANA-H2B inh: 20

How did CC1CCCC(NC(=O)C2CCN(S(=O)(=O)N3CCOCC3)CC2)C1C (stereo not drawn) do in these assays?
HDAC3 inh: inactive; IDE cell activ: inactive; IDE cell inh: inactive; LANA-H2B inh: inactive

Results for CS(=O)(=O)n1nc(OC(=O)c2cccs2)cc1N ?
HDAC3 inh: 92.6; IDE cell activ: inactive; IDE cell inh: inactive; LANA-H2B inh: inactive

What do the screens show for `Cc1cc(NC(=O)CSCC(=O)Nc2nc3ccccc3s2)no1`?
HDAC3 inh: inactive; IDE cell activ: inactive; IDE cell inh: inactive; LANA-H2B inh: inactive

How did O=C(CCNC(=O)c1ccc(Cl)cc1)NCC(c1ccco1)N1CCCC1 (stereo not drawn) do in these assays?
IDE cell activ: inactive

Results for Cc1ccc(S(=O)(=O)NC23CC4CC(CC(C4)C2)C3)cc1 ?
HDAC3 inh: inactive; IDE cell activ: inactive; IDE cell inh: inactive; LANA-H2B inh: inactive

How did O=C(CNC(=O)c1ccc(Br)cc1)NCC(=O)OCC(=O)c1ccc([N+](=O)[O-])cc1 do in these assays?
HDAC3 inh: inactive; IDE cell activ: inactive; IDE cell inh: 17.3; LANA-H2B inh: inactive

What do the screens show for `O=C(Nc1ccc(CN2CCOCC2)cc1)c1ccc(-c2cccc([N+](=O)[O-])c2)o1`?
HDAC3 inh: inactive; IDE cell activ: inactive; IDE cell inh: inactive; LANA-H2B inh: 26

How did COc1cc(C2Nc3cccc4cccc(c34)N2)ccc1O do in these assays?
HDAC3 inh: inactive; IDE cell activ: 19; IDE cell inh: inactive; LANA-H2B inh: inactive

What do the screens show for `Cc1cc(C)c(NC(=O)CSCc2nc3sc(C)c(C)c3c(=O)[nH]2)c(Cl)c1`?
HDAC3 inh: inactive; IDE cell activ: inactive; IDE cell inh: inactive; LANA-H2B inh: 55

How did COc1cc(OC)cc(C(=O)Nc2ccc(C(=O)Nc3ccccc3OC)cc2)c1 do in these assays?
HDAC3 inh: inactive; IDE cell activ: inactive; IDE cell inh: inactive; LANA-H2B inh: inactive

Results for O=C(Cn1nc(C(=O)O)c2ccccc2c1=O)Nc1ccc(Cl)c(S(=O)(=O)N2CCOCC2)c1 ?
HDAC3 inh: inactive; IDE cell activ: inactive; IDE cell inh: inactive; LANA-H2B inh: inactive

Results for O=C(N/N=C\c1c(O)ccc2ccccc12)c1ccc(S(=O)(=O)N2CCCCC2)cc1 ?
HDAC3 inh: inactive; IDE cell activ: inactive; IDE cell inh: inactive; LANA-H2B inh: 24

What do the screens show for `COc1ccc(/C=N/NC(=O)c2ccccc2NC(=O)c2ccco2)c(OC)c1`?
HDAC3 inh: inactive; IDE cell activ: inactive; IDE cell inh: inactive; LANA-H2B inh: inactive

Results for COc1ccc(-c2sc3cc(OC)c(OC)cc3c2-c2ccc(O)cc2)cc1 ?
HDAC3 inh: inactive; IDE cell activ: inactive; IDE cell inh: inactive; LANA-H2B inh: active

What do the screens show for `C#C[C@]1(O)CCC2C3CCC4=Cc5oncc5CC4(C)C3CCC21C` (stereo partly drawn)?
HDAC3 inh: inactive; IDE cell activ: inactive; IDE cell inh: inactive; LANA-H2B inh: 13

Results for COc1cc(C(C)=O)ccc1OCC(=O)Nc1ccc(C)c(S(=O)(=O)N2CCCCCC2)c1 ?
HDAC3 inh: inactive; IDE cell activ: inactive; IDE cell inh: inactive; LANA-H2B inh: inactive

Results for O=C1CC(=O)C(n2cncn2)C(c2cccc(Cl)c2)C1 (stereo not drawn) ?
HDAC3 inh: inactive; IDE cell activ: inactive; IDE cell inh: inactive; LANA-H2B inh: 16

What do the screens show for `Cc1noc(C)c1CSc1nnc2n(-c3ccccc3)c(=O)c3ccccc3n12`?
HDAC3 inh: inactive; IDE cell activ: inactive; IDE cell inh: inactive; LANA-H2B inh: 21

Results for Cc1ccc(-n2nc3c(c2NC(=O)c2ccc4c(c2)OCO4)CS(=O)(=O)C3)cc1 ?
HDAC3 inh: inactive; IDE cell activ: inactive; IDE cell inh: inactive; LANA-H2B inh: inactive

What do the screens show for `O=C(Nc1ccc(-n2cnnn2)cc1)C1CCCCC1`?
HDAC3 inh: inactive; IDE cell activ: inactive; IDE cell inh: inactive; LANA-H2B inh: 13
